Sampled rows, rich in hits. Any-hit rate of the full collection: about 19%.
uPA surface inh: qHTS for Inhibitors of Cell Surface uPA Generation; cell surface uPA generation assay, qHTS; Potency, µM (titrated, usually from 38.3 µM), hits mostly inhibitors; actives 0.31% (n = 330,000); AID 540303, 2011; active = well fitted inhibition curve with a large enough effect; inconclusive = small, poorly fitted or top-dose-only effect; inactive = no such curve, though single readings can be large or run the other way; tested in mouse RAW 264.7 cells; also: nearly all actives have a fitted effect of over 55% in size
HT1080 IDH1KD tx: qHTS for induction of synthetic lethality in tumor cells producing 2HG: qHTS for the HT-1080-IDH1KD cell line; HT-1080 IDH1 knockdown viability, ATP luminescence, 48 h; Potency, µM (titrated, usually from 46.1 µM), hits mostly cytotoxic; actives 2% (n = 360,000); AID 686971, 2013
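Using the IDH1-knockdown HT-1080 line run in the same batch and compound series as the NT line, viability after 48 h at 37 °C was determined by CellTiter-Glo luminescence and expressed as % activity.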
HT1080NT lethal: qHTS for induction of synthetic lethality in tumor cells producing 2HG: qHTS for the HT-1080-NT fibrosarcoma cell line; Potency, µM (highest dose often 46.1 µM), hits mostly cytotoxic; actives 1.6% (n = 360,000); AID 686970, 2013; HT-1080-NT fibrosarcoma viability, CellTiter-Glo ATP luminescence, 48 h;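 also: NT is the 2HG producing partner of a matched IDH1 knockdown line; nearly all actives have a fitted effect of over 55% in size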
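Read-out is CellTiter-Glo luminescence after 10 minutes at room temperature, following 48 hours' compound treatment of HT-1080-NT cells (750 cells/well, RPMI, 5% FBS, 37 degrees C).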
IL1B secr inh: qHTS for Inhibitors of Inflammasome Signaling: IL-1-beta AlphaLISA Primary Screen; AID 743279, 2014; actives 4.7% (n = 360,000); activity change, % at 57.5 µM; THP-1 LPS/ATP IL-1B secretion, AlphaLISA, 16 h; stronger effect = lower value; in the data active = activity change below about -50%; inconclusive = mostly about -30% to -49%
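Secreted IL-1B measured by AlphaLISA bead assay after 16 h compound exposure of THP-1 cells; compounds (final up to 57.5 uM) added 1 h before LPS (250 ng/mL) and ATP (1.25 mM) stimulation; lower signal means less secretion.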
TDP1 cell CPT: qHTS for Inhibitors of human tyrosyl-DNA phosphodiesterase 1 (TDP1): qHTS in cells in presence of CPT; chicken DT40 Tdp1-/-;hTDP1 cells + 20 nM CPT, ATP luminescence, 48 h; Potency, µM (doses to about 46.2 µM), most hits filed as inhibitors; actives 12% (n = 420,000); AID 686979, 2013; also: nearly all actives have a fitted effect of over 55% in size
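Chicken DT40 Tdp1-/- cells complemented with human TDP1, 400 cells/well, exposed to compounds plus 20 nM camptothecin for at least 48 h at 37 C; viability read as ATP content by CellTiter-Glo luminescence.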
DT40 TDP1 no CPT: qHTS for Inhibitors of human tyrosyl-DNA phosphodiesterase 1 (TDP1): qHTS in cells in absence of CPT; DT40 Tdp1-/- hTDP1 cells, no CPT, ATP luminescence, 48 h; Potency, µM (doses to about 46.2 µM), usual class: inhibitors; actives 15% (n = 420,000); AID 686978, 2013; also: nearly all actives have a fitted effect of over 55% in size
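Chicken DT40 Tdp1-/- cells stably complemented with human TDP1 were seeded at 400 cells/well with DMSO in place of 20 nM camptothecin. After compound pinning, cells grew at least 48 hr at 37 °C; viability read by CellTiter-Glo luminescence.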
Each line names hits and unclear results; the compound was inactive in the other large screens. Unless noted, calls follow the shape of the dose curve; as a rule, active = well fitted curve in the direction sought with a large enough effect; inconclusive = small, poorly fitted or top-dose-only effect, or another doubt; inactive = no such curve, though single readings can be large; an effect the other way counts as inactive or inconclusive.

O=C(NCCC1=CCCCC1)C(=O)NCC(c1ccco1)N1CCN(c2ccccc2)CC1 (stereo not given)	TDP1 cell CPT 11.6µM, DT40 TDP1 no CPT 9.2µM
O=c1c2ccccc2n2c(-c3ccccc3F)nnc2n1CCc1ccccc1	TDP1 cell CPT inconclusive, DT40 TDP1 no CPT 18µM (no result: uPA surface inh, HT1080 IDH1KD tx, HT1080NT lethal, IL1B secr inh)
COc1ccc(OC)c(N/C=C/C(=O)c2ccccc2)c1	none
CCOc1ccccc1NC(=O)Cn1nnc(C(=O)NCc2ccco2)c1N	HT1080 IDH1KD tx 0.041µM, HT1080NT lethal inconclusive, TDP1 cell CPT 0.0092µM, DT40 TDP1 no CPT 0.023µM
O=C(NCC(c1cccnc1)N1CCN(c2ccc(F)cc2)CC1)c1ccco1 (stereo not given)	TDP1 cell CPT inconclusive, DT40 TDP1 no CPT 16.4µM
O=C(Nc1ccc2c(c1)CCC2)Nc1ccccc1Cl	IL1B secr inh -69, TDP1 cell CPT inconclusive
CC(=O)c1cccc(NC(=O)CCc2c(C)nc3c(-c4ccc(F)cc4)c(C)nn3c2C)c1	TDP1 cell CPT 2.59µM, DT40 TDP1 no CPT inconclusive (no result: uPA surface inh, HT1080 IDH1KD tx, HT1080NT lethal, IL1B secr inh)
CCSc1nnc(NC(=O)C(C)(C(F)(F)F)C(F)(F)F)s1	HT1080 IDH1KD tx inconclusive, HT1080NT lethal inconclusive, TDP1 cell CPT 23µM, DT40 TDP1 no CPT 18µM
CCOc1ccc(NS(=O)(=O)c2ccc3[nH]c4c(c3c2)CCCC4)cc1	DT40 TDP1 no CPT inconclusive (no result: uPA surface inh, HT1080 IDH1KD tx, HT1080NT lethal, IL1B secr inh)
CCNC(=O)CC1C(=O)N(c2cccc(OC)c2)C(=O)N1Cc1ccc(OC)c(OC)c1 (stereo not given)	none (no result: uPA surface inh, HT1080 IDH1KD tx, HT1080NT lethal, IL1B secr inh)
CCOC(=O)c1[nH]c(C)c(C(=O)Nc2ccc(C)c(Cl)c2)c1C	HT1080 IDH1KD tx 13µM, TDP1 cell CPT 16µM, DT40 TDP1 no CPT inconclusive (no result: uPA surface inh)
CN(C)/C=C/c1c([N+](=O)[O-])c2ccc(O)cc2n1-c1ccccc1	HT1080 IDH1KD tx inconclusive, HT1080NT lethal inconclusive, IL1B secr inh -85.7, DT40 TDP1 no CPT inconclusive
Cn1c(=O)c(=O)n(C)c2cc(S(=O)(=O)N3CCN(c4cccc(C(F)(F)F)c4)CC3)ccc21	none (no result: uPA surface inh)
Cc1ccc(S(C)(=O)=NS(=O)(=O)c2cccc3nsnc23)cc1 (stereo not given)	IL1B secr inh -53
COc1ccc2c(c1)c1c(c(=O)n(CCc3ccccc3)c(=O)n1Cc1ccccc1)n2C	none (no result: uPA surface inh, HT1080 IDH1KD tx, HT1080NT lethal, IL1B secr inh)
CCOC(=O)C1=CC[C@@H](c2ccc([N+](=O)[O-])cc2)N(S(=O)(=O)c2ccc(C)cc2)[C@H]1c1ccccc1	TDP1 cell CPT inconclusive, DT40 TDP1 no CPT inconclusive (no result: uPA surface inh)
COc1ccc(CNC(=O)CCC2N=C3c4ccccc4N=C(SCC(=O)NCCc4ccc(OC)c(OC)c4)N3C2=O)cc1 (stereo not given)	DT40 TDP1 no CPT inconclusive (no result: uPA surface inh, HT1080 IDH1KD tx, HT1080NT lethal, IL1B secr inh)
C#CCOCCOCCOCCNc1nc(N2CCN(C(=O)[C@H](CC(N)=O)n3cc(C(N)[C@H](C)CC)nn3)CC2)nc(N2CCN(C(=O)[C@H](CC(N)=O)n3cc(C(N)[C@@H](C)CC)nn3)CC2)n1 (stereo not given in full)	none
Cc1ccc(C)c(S(=O)(=O)N2CCN(CC(=O)Nc3ccc4c(c3)CCC4)CC2)c1	TDP1 cell CPT inconclusive, DT40 TDP1 no CPT inconclusive
CC(C)CNc1ncnc2c1ncn2[C@H]1CN(Cc2ccncc2)C[C@@H](CO)O1	DT40 TDP1 no CPT inconclusive (no result: uPA surface inh)
COc1ccc(NC(=O)CNC(c2ccccc2)c2ccccc2)cc1	TDP1 cell CPT inconclusive, DT40 TDP1 no CPT 26µM
O=C(Nc1ccccc1)c1ccsc1	none
C#CCOCCOCCOCCNc1nc(N2CCOCC2)nc(N2CCN(C(=O)Cn3cc(CCCCN)nn3)CC2)n1	none
O=C(Nc1ccccc1C(=O)O)c1cc(S(=O)(=O)Nc2ccccc2)ccc1Cl	TDP1 cell CPT inconclusive, DT40 TDP1 no CPT inconclusive
CCOc1ccc(Br)cc1/C(C)=N\NC1=NCCN1	HT1080 IDH1KD tx inconclusive, HT1080NT lethal 21µM, IL1B secr inh -80, TDP1 cell CPT 5.8µM, DT40 TDP1 no CPT 4.6µM

Bioassay records deposited in PubChem by National Center for Advancing Translational Sciences (NCATS).
